{"source": "PubChem BioAssay (NCI)", "note": "This is part of a sample that, as a whole, favours compounds with a hit. Of some 83,000 tested, about 20% had one in any assay.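 Compound tested at a single concentration for 48 hours in 96-well plates; a percent growth value below 10 was scored as active.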 Activity calls are given as the source filed them."}
{"test_system": "SF-539 CNS", "assay": "NCI-60 one-dose screen, 48 h (100 = growth as untreated, 0 = no growth, -100 = all killed)", "settings": "10 µM unless noted"}
{"smiles": "COC(=O)CNC(=O)c1ccc(NC(=O)c2[nH]c(C)c(Cl)c2Cl)c(O[C@H]2CCNC2)c1", "growth": "98% (inactive)"}
{"smiles": "FC(F)(F)c1cccc(-c2nnn(Cc3cc(-c4cccc(Cl)c4)no3)n2)c1", "growth": "102% (inactive)"}
{"smiles": "O=C(Nc1ncc(Cc2ccccc2)s1)c1ccc2c(c1)OCCO2", "growth": "-10.4% (active)"}
{"smiles": "CCOC(=O)c1ccc2c(c1)[n+](=O)c(C(C)=O)c(C(F)(F)F)n2[O-]", "growth": "29.7% (inactive)"}
{"smiles": "O=C(Nc1ccccc1C(F)(F)F)C1=NCCCCN1", "growth": "96.1% (inactive)"}
{"smiles": "CCCCCC(C)(O)C(C(=O)O)c1ccccc1", "note": "(stereo not given)", "growth": "95.4% (inactive)"}
{"smiles": "Nc1ncnc2c1N=C(c1ccc([N+](=O)[O-])cc1)CC(c1ccc3c(c1)OCO3)N2", "note": "(stereo not given)", "growth": "85.7% (inactive)"}
{"smiles": "COc1cc2c(cc1OC)CC[N+](CCC[N+](C)(C)C)=C2", "growth": "98% (inactive)"}
{"smiles": "O=C1Nc2ccccc2/C1=C/c1cccn1CCCCCCn1c2ccccc2c(=O)c2ccccc21", "growth": "100% (inactive)"}
{"smiles": "CCCS(=O)(=O)Nc1cccc(Nc2ncnc3cc(NC(=O)CCl)ccc23)c1Cl", "growth": "-85% (active)"}
{"smiles": "Cc1ccc(C23CCC(=O)N2CCc2cncn23)cc1", "note": "(stereo not given)", "growth": "101% (inactive)"}
{"smiles": "Cc1ccc(-c2nn(CC(=O)N3CCOCC3)c(N)c2C#N)cc1", "growth": "99.2% (inactive)"}
{"smiles": "COC(=O)[C@H](C)NC(=O)[C@@H]1CCCN1C(=O)CNC(=O)[C@H](C)N", "growth": "106% (inactive)"}
{"smiles": "O=C1c2c(c3c4cccnc4[nH]c3c3ccc4ccccc4c23)C(=O)N1O", "growth": "39.6% (inactive)"}
{"smiles": "C#CCOc1cccc(Nc2ncnc3c(NC(=O)CCl)cccc23)c1", "growth": "-91.3% (active)"}
